Each structure is given as a SMILES string. Records with an inconclusive call do not appear. Activity calls are given as the source filed them. The calls were made as follows: active = hit-call score of the fitted dose curve at least 0.9, where 1 is the maximum; inconclusive = response in the unintended direction; inactive = score below 0.9.

The assay in a line: CCTE_Mundy_HCI_iCellGluta_NOG_NeuronCount: CCTE's Neurite Outgrowth Assay in iCellGluta cells for Neuron Count, Mundy Lab (AID 2284340).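 Also: cells fixed about 48 h after compound addition.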 As for the experimental part:
CCTE_Mundy_HCI_iCellGluta_NOG is a multiplexed, cell-based-readout assay that uses iCell GlutaNeurons from FUJIFILM Cellular Dynamics, Inc. (FCDI), human glutamatergic enriched neurons derived from induced pluripotent stem (iPS) cells, with measurements taken at 50.33 hours after chemical dosing in a microplate: 96-well plate.CCTE_Mundy_HCI_iCellGluta_NOG_NeuronCount is one of four components of the CCTE_Mundy_HCI_iCellGluta_NOG assay. It measures cell viability related to number of neurons using High Content Imaging of fluorescently labelled markers.Data from the assay component CCTE_Mundy_HCI_iCellGluta_NOG_NeuronCount was analyzed at the endpoint CCTE_Mundy_HCI_iCellGluta_NOG_NeuronCount in the positive analysis fitting direction relative to DMSO as the negative control and baseline of activity. Using a type of viability reporter, loss-of-signal activity can be used to understand developmental effects.
Exposure starts 2 hours post-plating by adding 10 ul of the working solution to 90 ul of media in the wells for a 1/10 dilution. Forty-eight hours after chemical treatment cells are fixed by direct addition of 100 ul of warm (37C) Dulbecco's phosphate buffered saline (DPBS) fixative solution containing 8% paraformaldehyde, 8% sucrose, and 0.1% of 3 mg/ml Hoechst 33342 into each well. Primary antibodies are prepared by dilution in Immunocytochemical Staining Buffer (ISB), 10X Dulbecco's PBS, 0.1% Saponin, 5% Bovine Serum Albumin, 0.5% NaN3 (Sodium Azide) and betaIII-tubulin (rabbit anti-betaIII-tubulin, 1:800) followed by Alexa Fluor-488 secondary (1:500) to label neuronal cell bodies and neurites. A Cellomics ArrayScan VTi HCS Reader is used for automated image acquisition and analysis of neurite outgrowth.
In general, AC50 refers to the concentration at which the activity in the assay is half-maximal. Turning to `[CH3][Hg][Cl]`, the AC50 is 0.0806 µM (active). Turning to `CCOP(=O)(OCC)OC(Cl)C(Cl)(Cl)Cl` (configuration not stated), the result was inactive. Turning to `CC1(C)[C@H](C=C(Cl)Cl)[C@H]1C(=O)OCc1c(F)c(F)cc(F)c1F`, the half-maximal activity concentration (AC50) is 21.7 µM (active). For the compound `COP(=O)(OC)SCN1C(=O)c2ccccc2C1=O`, the call was inactive. Same read-out and setting: the entry for `CNC(=N[N+](=O)[O-])NCC1CCOC1` (configuration not stated) is “inactive”; for `CCOP(=O)(Oc1cnc(C(C)(C)C)nc1)OC(C)C` (configuration not stated) it is “inactive”; for `C#CCN(C)[C@H](C)Cc1ccccc1` it is “inactive”.

On to `CC1(C)C(C=C(Cl)Cl)C1C(=O)O[C@H](C#N)c1cccc(Oc2ccccc2)c1` (some centres not stated), for which the outcome was inactive. Regarding `CC(=O)[O-].[Tl+]`, the AC50 is 31.3 µM (active). As to `[Cd+2].[Cl-].[Cl-]`, the AC50 was 15 µM (active). Consider `Cn1nc(C(F)(F)F)c(CS(=O)(=O)C2=NOC(C)(C)C2)c1OC(F)F`, for which the result was inactive. Consider `CC1(C)[C@H](C=C(Cl)Cl)[C@@H]1C(=O)O[C@@H](C#N)c1cccc(Oc2ccccc2)c1`, for which the compound was called inactive. On the same count and under the same terms, the result for `CCOP(=O)(OCC)SCSCC` reads “inactive”; that for `CC1(C)C(C=C(Cl)c2ccc(Cl)cc2)C1C(=O)OC(C#N)c1ccc(F)c(Oc2ccccc2)c1` (configuration not stated), “inactive”; that for `CC1(C)[C@@H](C=C(Cl)Cl)[C@@H]1C(=O)O[C@@H](C#N)c1ccc(F)c(Oc2ccccc2)c1`, “inactive”. As to `CCOP(=S)(OCC)SCS(=O)C(C)(C)C` (configuration not stated), the compound was called inactive. Turning to `CCOP(=O)(OCC)SCSC(C)(C)C`, the compound was called inactive.

Values taken from PubChem BioAssay (EPA / NIEHS).
